Test results from PubChem BioAssay (NCATS).
Results filed as inconclusive are left out. Calls of active or inactive are those of the source. Calls follow the shape of the dose curve; as a rule, active = well fitted inhibition curve with a large enough effect; inconclusive = small, poorly fitted or top-dose-only effect; inactive = flat fitted curve, though single readings scatter.

What was measured:
Assay in all cases: qHTS profiling for inhibitors of Plasmodium falciparum proliferation (AID 504749); also: nearly all actives have a fitted effect of over 60% in size;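 as to activity, negative = inhibition: 0% = DMSO vehicle and full inhibition = artemisinin control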
Settings in all cases: P. falciparum in erythrocytes, SYBR Green DNA, 72 h; series mostly up to 28.7 µM
CP215 = system: CP215
Method in brief: (§1)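 Parasite proliferation within erythrocytes, 72 h exposure. Endpoint: SYBR Green I fluorescence after overnight lysis at room temperature. Controls: 0.29 uM artemisinin, DMSO.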

CP217 = system: CP217
Method in brief: as §1

CP237 = system: CP237
Method in brief: as §1

CP238 = system: CP238
Method in brief: as §1

CP247 = system: CP247
Method in brief: as §1

CP250 = system: CP250
Method in brief: as §1

CP252 = system: CP252
Method in brief: as §1

CP256 = system: CP256
Method in brief: as §1

CP260 = system: CP260
Method in brief: as §1

CP262 = system: CP262
Method in brief: as §1
Potency is read from the fitted curve at half-maximal effect.

CN1C(=O)CC(=O)N(c2ccccc2)c2cc(Cl)ccc21
inactive: Potency (CP215) | Potency (CP217) | Potency (CP237) | Potency (CP238) | Potency (CP247) | Potency (CP250) | Potency (CP252) | Potency (CP256) | Potency (CP260) | Potency (CP262)

CN1C(=O)COc2c(C(=O)NC3CN4CCC3CC4)cc(Cl)cc21 (stereo not given)
inactive: Potency (CP215) | Potency (CP217) | Potency (CP237) | Potency (CP238) | Potency (CP247) | Potency (CP250) | Potency (CP252) | Potency (CP256) | Potency (CP260) | Potency (CP262)

O=C1CN=C(c2ccccc2)c2cc([N+](=O)[O-])ccc2N1
inactive: Potency (CP215) | Potency (CP217) | Potency (CP237) | Potency (CP238) | Potency (CP247) | Potency (CP250) | Potency (CP252) | Potency (CP256) | Potency (CP260) | Potency (CP262)

C[C@]12CC[C@@H]3c4ccc(OC(=O)N(CCCl)CCCl)cc4CC[C@H]3[C@@H]1CC[C@@H]2O
inactive: Potency (CP215) | Potency (CP217) | Potency (CP237) | Potency (CP238) | Potency (CP247) | Potency (CP250) | Potency (CP252) | Potency (CP256) | Potency (CP260) | Potency (CP262)

CCCCC/C=C\C/C=C\C/C=C\C/C=C\CCCC(=O)NCC(=O)O
inactive: activity, negative = inhibition (CP215) 4.08% [at 2.67 µM] | activity, negative = inhibition (CP217) -11% [at 2.67 µM] | activity, negative = inhibition (CP237) 0.3% [at 2.67 µM] | activity, negative = inhibition (CP238) -1.95% [at 2.67 µM] | activity, negative = inhibition (CP247) 9.07% [at 2.67 µM] | activity, negative = inhibition (CP250) 11.6% [at 2.67 µM] | activity, negative = inhibition (CP252) -0.781% [at 2.67 µM] | activity, negative = inhibition (CP256) 0.973% [at 2.67 µM] | activity, negative = inhibition (CP260) 4.28% [at 2.67 µM] | activity, negative = inhibition (CP262) 2.09% [at 2.67 µM]

CC(C)NC(C)C
inactive: Potency (CP215) | Potency (CP217) | Potency (CP237) | Potency (CP238) | Potency (CP247) | Potency (CP250) | Potency (CP252) | Potency (CP256) | Potency (CP260) | Potency (CP262)

CN1C[C@H](C(=O)N[C@]2(C)O[C@@]3(O)[C@@H]4CCCN4C(=O)[C@H](Cc4ccccc4)N3C2=O)C=C2c3cccc4[nH]cc(c34)C[C@H]21
active: Potency (CP215) 5.36 µM | Potency (CP217) 1.41 µM | Potency (CP237) 0.224 µM | Potency (CP238) 1.41 µM | Potency (CP247) 3.55 µM | Potency (CP250) 3.16 µM | Potency (CP252) 1 µM | Potency (CP256) 4.47 µM | Potency (CP260) 0.282 µM | Potency (CP262) 9.53 µM

CN1C(=O)NC(=O)C(C)(C2=CCCCC2)C1=O (stereo not given)
inactive: Potency (CP215) | Potency (CP217) | Potency (CP237) | Potency (CP238) | Potency (CP247) | Potency (CP250) | Potency (CP252) | Potency (CP256) | Potency (CP260) | Potency (CP262)

COP(=S)(OC)Oc1ccc(SC)c(C)c1
inactive: Potency (CP215) | Potency (CP217) | Potency (CP237) | Potency (CP238) | Potency (CP247) | Potency (CP250) | Potency (CP252) | Potency (CP256) | Potency (CP260) | Potency (CP262)

O=C1OC(c2ccc(O)c(S(=O)(=O)O)c2)(c2ccc(O)c(S(=O)(=O)O)c2)c2c(Br)c(Br)c(Br)c(Br)c21
inactive: Potency (CP215) | Potency (CP217) | Potency (CP237) | Potency (CP238) | Potency (CP247) | Potency (CP250) | Potency (CP252) | Potency (CP256) | Potency (CP260) | Potency (CP262)

Clc1ccc2c(c1)C(c1ccccc1)=NCc1nncn1-2
inactive: Potency (CP215) | Potency (CP217) | Potency (CP237) | Potency (CP238) | Potency (CP247) | Potency (CP250) | Potency (CP252) | Potency (CP256) | Potency (CP260) | Potency (CP262)

Nc1nc(N)nc(NC2CC2)n1
inactive: Potency (CP215) | Potency (CP217) | Potency (CP237) | Potency (CP238) | Potency (CP247) | Potency (CP250) | Potency (CP252) | Potency (CP256) | Potency (CP260) | Potency (CP262)

COP(=S)(OC)Oc1ccc(S(=O)(=O)N(C)C)cc1
inactive: Potency (CP215) | Potency (CP217) | Potency (CP237) | Potency (CP238) | Potency (CP247) | Potency (CP250) | Potency (CP252) | Potency (CP256) | Potency (CP260) | Potency (CP262)

C[C@](O)(CS(=O)(=O)c1ccc(F)cc1)C(=O)Nc1ccc(C#N)c(C(F)(F)F)c1
inactive: Potency (CP215) | Potency (CP217) | Potency (CP237) | Potency (CP238) | Potency (CP247) | Potency (CP250) | Potency (CP252) | Potency (CP256) | Potency (CP260) | Potency (CP262)

Nc1ccc([As](=O)(O)O)cc1
inactive: Potency (CP215) | Potency (CP217) | Potency (CP237) | Potency (CP238) | Potency (CP247) | Potency (CP250) | Potency (CP252) | Potency (CP256) | Potency (CP260) | Potency (CP262)

CCC(C)(C)c1ccc(O)cc1
inactive: Potency (CP215) | Potency (CP217) | Potency (CP237) | Potency (CP238) | Potency (CP247) | Potency (CP250) | Potency (CP252) | Potency (CP256) | Potency (CP260) | Potency (CP262)

NNc1ccccc1
inactive: Potency (CP215) | Potency (CP217) | Potency (CP237) | Potency (CP238) | Potency (CP247) | Potency (CP250) | Potency (CP252) | Potency (CP256) | Potency (CP260) | Potency (CP262)

COc1c2c(cc3c1OCO3)CCN(C)C2
inactive: Potency (CP215) | Potency (CP217) | Potency (CP237) | Potency (CP238) | Potency (CP247) | Potency (CP250) | Potency (CP252) | Potency (CP256) | Potency (CP260) | Potency (CP262)

CCOC(=O)CC(SP(=S)(OC)OC)C(=O)OCC (stereo not given)
inactive: Potency (CP215) | Potency (CP217) | Potency (CP237) | Potency (CP238) | Potency (CP247) | Potency (CP250) | Potency (CP252) | Potency (CP256) | Potency (CP260) | Potency (CP262)

C[C@]12CCC(=O)C=C1CC[C@@H]1[C@@H]2CC[C@]2(C)C(=O)CC[C@@H]12
inactive: Potency (CP215) | Potency (CP217) | Potency (CP237) | Potency (CP238) | Potency (CP247) | Potency (CP250) | Potency (CP252) | Potency (CP256) | Potency (CP260) | Potency (CP262)
